Reference: PubChem BioAssay
Active and inactive are the calls of the source.

What was measured:
[1] = tested on: PRMT1 (protein arginine N-methyltransferase 1); experiment: small molecules binding arginine methyltransferase PRMT1 – biochemical, small-molecule microarray, 635 nm fluorescence, primary screen (AID 1088); settings: higher = more signal;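 note: binding of Prmt1 protein to compounds spotted on small-molecule microarray slides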
[2] = growth effects on S. cerevisiae YJM789 – YJM789 clinical isolate, OD600, 24 h, basal, primary screen (AID 1089); settings: higher = more signal, called active from +8 up or from −8 down;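 note: growth of clinical yeast isolate S. cerevisiae YJM 789 seeded 1000 cells per well; test concentration not given here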
[3] = S. pombe growth modifiers, basal conditions – strain 972, OD600, 24 h, no modulator, primary screen (AID 1090);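 note: basal condition with compound alone and no growth modifier present; test concentration not given here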; settings: S. pombe 972 growth, higher = more signal, called active from +8 up or from −8 down
[4] = budding yeast growth modifiers under rapamycin – strain BY4716, OD600, 96 h, primary screen (AID 1091); note: test concentration not given here; settings: S. cerevisiae BY4716 + rapamycin, higher = more signal, called active from +8 up or from −8 down
[5] = target: Torsin-1A-interacting protein 2 (Homo sapiens) (UniProt Q8NFQ8); experiment: small molecules binding lysate-expressed LULL1 – cell lysate, human LULL1 lysate, 635/667 nm fluorescence, primary screen (AID 1092); settings: small-molecule microarray, hLULL1 lysate binding, 635 nm fluorescence; higher = more signal;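 note: probe is lysate of COS7 cells overexpressing human LULL1; score merges per-feature 667 nm fluorescence with signal-to-noise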
Sequence of Torsin-1A-interacting protein 2 (Homo sapiens) (Q8NFQ8 whole entry, looked up): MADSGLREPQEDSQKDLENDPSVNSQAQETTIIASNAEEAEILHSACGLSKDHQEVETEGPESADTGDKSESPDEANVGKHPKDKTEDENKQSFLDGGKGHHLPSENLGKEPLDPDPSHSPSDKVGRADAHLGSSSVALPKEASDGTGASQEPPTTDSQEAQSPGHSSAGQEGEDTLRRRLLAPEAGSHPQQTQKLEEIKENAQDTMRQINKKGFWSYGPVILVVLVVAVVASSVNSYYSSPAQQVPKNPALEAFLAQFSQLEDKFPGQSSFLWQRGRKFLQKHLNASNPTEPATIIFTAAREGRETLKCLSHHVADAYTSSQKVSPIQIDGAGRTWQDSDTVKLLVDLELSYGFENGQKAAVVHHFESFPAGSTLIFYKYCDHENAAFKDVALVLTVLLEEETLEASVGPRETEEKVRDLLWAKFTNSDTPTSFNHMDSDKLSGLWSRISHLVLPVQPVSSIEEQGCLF

[6] = optical density change of DRC41 E. coli – strain DRC41, OD650, 24 h, E. coli filamentation project, primary screen (AID 1093);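 note: MC1000 strain lacking acrAB efflux and sulA so SOS filamentation is blocked; test concentration not given here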; settings: E. coli DRC41 growth, higher = more signal, called active from +8 up or from −8 down
[7] = probe aLefty2 binding to arrayed compounds – biochemical, biotinylated probe, 635/667 nm fluorescence, primary screen (AID 1094); settings: small-molecule microarray, higher = more signal;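 note: score merges spot fluorescence near 667 nm with spot signal-to-noise ratio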
[8] = tested on: Noggin (protein binding on small-molecule microarray); experiment: small molecules binding Noggin protein – biochemical, 635/667 nm fluorescence, primary screen (AID 1095); settings: 635 nm fluorescence, higher = more signal;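 note: score merges 667 nm feature fluorescence with signal to noise over triplicate slides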
[9] = target: Neurogenic locus notch homolog protein 3 (Homo sapiens) (UniProt Q9UM47); experiment: small molecules binding NOTCH3 protein – biochemical, 635/667 nm fluorescence, primary screen (AID 1096); settings: small-molecule microarray, 635 nm fluorescence, higher = more signal
Sequence of Neurogenic locus notch homolog protein 3 (Homo sapiens) (Q9UM47 whole entry, looked up): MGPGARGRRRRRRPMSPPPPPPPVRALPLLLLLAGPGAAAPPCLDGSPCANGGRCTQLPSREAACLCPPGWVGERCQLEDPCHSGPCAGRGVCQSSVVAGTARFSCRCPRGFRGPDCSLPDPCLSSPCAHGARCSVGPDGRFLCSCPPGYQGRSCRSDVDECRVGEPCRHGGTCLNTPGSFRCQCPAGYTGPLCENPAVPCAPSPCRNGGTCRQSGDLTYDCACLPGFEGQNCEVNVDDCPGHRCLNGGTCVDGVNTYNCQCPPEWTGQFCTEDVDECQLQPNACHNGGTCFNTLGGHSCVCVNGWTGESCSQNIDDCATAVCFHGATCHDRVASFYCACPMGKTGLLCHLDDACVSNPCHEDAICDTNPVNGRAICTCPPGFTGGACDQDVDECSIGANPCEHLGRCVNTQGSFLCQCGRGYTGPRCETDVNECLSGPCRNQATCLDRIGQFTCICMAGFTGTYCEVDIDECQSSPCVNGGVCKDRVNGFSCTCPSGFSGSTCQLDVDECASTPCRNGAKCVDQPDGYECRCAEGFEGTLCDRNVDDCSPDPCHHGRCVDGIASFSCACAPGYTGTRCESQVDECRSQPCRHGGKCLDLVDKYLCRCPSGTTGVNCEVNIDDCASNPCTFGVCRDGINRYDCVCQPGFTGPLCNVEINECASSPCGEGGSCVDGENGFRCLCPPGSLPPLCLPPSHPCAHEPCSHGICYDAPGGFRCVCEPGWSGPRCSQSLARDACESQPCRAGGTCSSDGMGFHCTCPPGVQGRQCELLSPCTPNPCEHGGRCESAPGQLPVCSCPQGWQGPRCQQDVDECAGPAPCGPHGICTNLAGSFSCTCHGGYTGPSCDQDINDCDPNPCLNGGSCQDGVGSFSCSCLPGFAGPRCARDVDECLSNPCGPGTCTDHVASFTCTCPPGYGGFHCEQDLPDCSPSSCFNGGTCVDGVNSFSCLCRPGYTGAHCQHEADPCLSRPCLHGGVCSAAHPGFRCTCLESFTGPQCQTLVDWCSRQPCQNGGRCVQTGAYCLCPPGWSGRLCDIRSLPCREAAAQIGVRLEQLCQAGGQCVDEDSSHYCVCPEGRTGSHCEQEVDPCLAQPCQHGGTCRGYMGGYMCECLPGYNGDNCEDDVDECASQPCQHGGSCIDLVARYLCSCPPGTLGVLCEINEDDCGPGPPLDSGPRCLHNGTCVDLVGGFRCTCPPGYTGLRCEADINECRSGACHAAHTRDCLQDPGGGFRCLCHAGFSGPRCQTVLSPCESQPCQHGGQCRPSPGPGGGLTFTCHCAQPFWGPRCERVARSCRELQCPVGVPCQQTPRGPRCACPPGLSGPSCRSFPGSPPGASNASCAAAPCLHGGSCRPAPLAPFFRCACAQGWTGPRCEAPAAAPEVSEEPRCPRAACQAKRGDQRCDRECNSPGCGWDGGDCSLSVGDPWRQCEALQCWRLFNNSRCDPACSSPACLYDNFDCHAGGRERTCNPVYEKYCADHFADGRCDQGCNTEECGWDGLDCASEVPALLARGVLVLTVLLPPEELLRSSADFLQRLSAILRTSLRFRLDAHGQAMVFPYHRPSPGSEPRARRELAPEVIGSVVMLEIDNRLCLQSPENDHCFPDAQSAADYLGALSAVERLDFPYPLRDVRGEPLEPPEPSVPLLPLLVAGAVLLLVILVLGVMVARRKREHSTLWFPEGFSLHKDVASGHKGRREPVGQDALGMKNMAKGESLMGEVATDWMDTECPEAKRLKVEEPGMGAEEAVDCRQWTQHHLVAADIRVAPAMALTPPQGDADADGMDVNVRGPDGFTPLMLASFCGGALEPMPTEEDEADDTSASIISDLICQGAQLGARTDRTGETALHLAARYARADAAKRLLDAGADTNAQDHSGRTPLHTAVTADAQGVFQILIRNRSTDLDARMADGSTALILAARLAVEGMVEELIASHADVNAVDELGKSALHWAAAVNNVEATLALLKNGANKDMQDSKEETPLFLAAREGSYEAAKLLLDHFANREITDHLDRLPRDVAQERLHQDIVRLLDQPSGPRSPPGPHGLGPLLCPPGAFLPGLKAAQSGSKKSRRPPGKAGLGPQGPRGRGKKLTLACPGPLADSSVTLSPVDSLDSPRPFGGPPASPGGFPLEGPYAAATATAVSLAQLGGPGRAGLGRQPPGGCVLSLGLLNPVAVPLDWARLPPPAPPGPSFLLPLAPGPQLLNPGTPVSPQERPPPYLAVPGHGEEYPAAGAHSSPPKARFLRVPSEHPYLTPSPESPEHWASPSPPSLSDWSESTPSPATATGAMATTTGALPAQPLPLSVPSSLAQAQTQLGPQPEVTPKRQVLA

[10] = probe aEGFR binding to arrayed compounds – biochemical, biotinylated probe, 635/667 nm fluorescence, primary screen (AID 1097); settings: small-molecule microarray, higher = more signal;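 note: probe is a biotinylated anti-EGFR antibody binding compounds printed on slides; score combines fluorescence near 667 nm and signal to noise of each spot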
[11] = tested on: Plasmodium falciparum Sir2 (PF13_0152, Sir2A); experiment: Plasmodium falciparum Sir2A binding compounds – biochemical, small-molecule microarray, 635 nm fluorescence, primary screen (AID 1098); settings: fluorescence 635 nm, higher = more signal;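 note: score merges spot fluorescence intensity with its signal-to-noise ratio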
[12] = probe aDKK1 binding to arrayed compounds – biochemical, biotinylated probe, 635/667 nm fluorescence, primary screen (AID 1099); settings: small-molecule microarray, higher = more signal;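 note: score merges 667nm spot fluorescence with signal to noise across triplicate slides; reference of the scale not given here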
[13] = probe aCHRDL2 binding to arrayed compounds – biochemical, biotinylated probe, 635/667 nm fluorescence, primary screen (AID 1100); settings: small-molecule microarray, higher = more signal
[14] = change in splice reporter luminescence, either direction, cell-based, HEK293, spliceosome inhibition project, primary screen (AID 1101); settings: HEK293 splicing luciferase reporter, 24 h, higher = more signal, called active from +8 up or from −8 down;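 note: HEK293 cells carrying a splicing-competent luciferase reporter gene; test concentration not given here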
[15] = target: Fibroblast growth factor 10 (Homo sapiens) (UniProt O15520); experiment: compounds binding fibroblast growth factor 10 – biochemical, small-molecule microarray, 635 nm fluorescence, primary screen (AID 1102); settings: FGF10 binding, fluorescence 635 nm, higher = more signal
Sequence of Fibroblast growth factor 10 (Homo sapiens) (O15520 whole entry, looked up): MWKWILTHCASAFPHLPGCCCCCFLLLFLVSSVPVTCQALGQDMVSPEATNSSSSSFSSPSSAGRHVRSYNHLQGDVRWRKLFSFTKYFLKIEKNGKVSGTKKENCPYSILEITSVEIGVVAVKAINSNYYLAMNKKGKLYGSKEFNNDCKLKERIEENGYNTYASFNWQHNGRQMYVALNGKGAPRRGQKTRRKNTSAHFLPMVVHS

[16] = tested on: glycogen synthase kinase-3 (GSK3A per assay name; protocol says GSK3B); experiment: compounds binding glycogen synthase kinase-3 – biochemical, small-molecule microarray, 635 nm fluorescence, GSK3A, primary screen (AID 1103); settings: fluorescence 635 nm, higher = more signal; note: the record names both GSK3A and GSK3B
[17] = target: Epidermal growth factor receptor (Homo sapiens) (UniProt P00533); experiment: compounds binding epidermal growth factor receptor – biochemical, small-molecule microarray, 635 nm fluorescence, primary screen (AID 1104); settings: EGFR binding, higher = more signal;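 note: score merges 667 nm emission intensity with spot signal to noise over triplicate slides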
Sequence of Epidermal growth factor receptor (Homo sapiens) (P00533 whole entry, looked up): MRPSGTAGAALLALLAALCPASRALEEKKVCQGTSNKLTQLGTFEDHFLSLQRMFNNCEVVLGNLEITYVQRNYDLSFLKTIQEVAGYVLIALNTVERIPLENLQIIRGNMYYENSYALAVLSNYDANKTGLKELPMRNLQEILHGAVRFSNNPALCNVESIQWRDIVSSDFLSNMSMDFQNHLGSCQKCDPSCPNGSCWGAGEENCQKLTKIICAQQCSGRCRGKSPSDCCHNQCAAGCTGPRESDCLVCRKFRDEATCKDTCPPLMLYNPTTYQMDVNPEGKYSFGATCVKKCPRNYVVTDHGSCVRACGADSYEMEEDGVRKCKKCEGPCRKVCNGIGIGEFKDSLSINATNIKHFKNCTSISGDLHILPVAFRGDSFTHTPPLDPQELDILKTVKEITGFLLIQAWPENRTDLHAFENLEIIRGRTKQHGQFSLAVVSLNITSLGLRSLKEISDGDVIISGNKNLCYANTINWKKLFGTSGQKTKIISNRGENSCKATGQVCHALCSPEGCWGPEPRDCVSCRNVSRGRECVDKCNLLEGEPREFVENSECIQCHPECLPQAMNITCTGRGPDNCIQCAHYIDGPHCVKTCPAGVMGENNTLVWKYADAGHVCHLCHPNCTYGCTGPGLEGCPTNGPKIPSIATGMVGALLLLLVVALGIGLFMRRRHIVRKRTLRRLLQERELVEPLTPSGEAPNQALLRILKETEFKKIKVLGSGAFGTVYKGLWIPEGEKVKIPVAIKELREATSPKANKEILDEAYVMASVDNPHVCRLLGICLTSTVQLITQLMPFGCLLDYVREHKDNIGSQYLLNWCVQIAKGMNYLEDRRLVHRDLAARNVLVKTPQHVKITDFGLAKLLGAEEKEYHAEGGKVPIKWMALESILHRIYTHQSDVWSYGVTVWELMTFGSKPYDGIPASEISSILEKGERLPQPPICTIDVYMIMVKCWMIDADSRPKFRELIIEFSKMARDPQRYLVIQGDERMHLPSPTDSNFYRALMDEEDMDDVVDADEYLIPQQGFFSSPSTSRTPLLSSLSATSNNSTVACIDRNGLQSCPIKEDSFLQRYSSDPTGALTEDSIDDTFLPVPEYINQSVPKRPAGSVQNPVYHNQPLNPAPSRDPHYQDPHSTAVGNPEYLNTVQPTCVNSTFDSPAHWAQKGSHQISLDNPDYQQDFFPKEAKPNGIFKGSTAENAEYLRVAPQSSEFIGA

[18] = target: Follistatin-related protein 3 (Homo sapiens) (UniProt O95633); experiment: compounds binding follistatin-related protein 3 – biochemical, small-molecule microarray, 635 nm fluorescence, primary screen (AID 1105); settings: FSTL3 binding, higher = more signal;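 note: score merges emission near 667 nm and signal to noise per printed spot across three slides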
Sequence of Follistatin-related protein 3 (Homo sapiens) (O95633 whole entry, looked up): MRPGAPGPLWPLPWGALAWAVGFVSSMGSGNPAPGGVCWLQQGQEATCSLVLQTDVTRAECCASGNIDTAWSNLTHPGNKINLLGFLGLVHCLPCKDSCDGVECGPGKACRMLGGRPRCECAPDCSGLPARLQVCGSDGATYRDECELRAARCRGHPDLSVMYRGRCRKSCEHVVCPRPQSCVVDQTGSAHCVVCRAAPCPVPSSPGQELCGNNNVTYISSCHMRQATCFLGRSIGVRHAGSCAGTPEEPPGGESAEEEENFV

[19] = target: Dickkopf-related protein 1 (Homo sapiens) (UniProt O94907); experiment: small molecules binding DKK1 protein – biochemical, small-molecule microarray, 635 nm fluorescence scan, primary screen (AID 1106); settings: higher = more signal;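 note: score merges emission near 667 nm with signal to noise over three replicate slides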
Sequence of Dickkopf-related protein 1 (Homo sapiens) (O94907 whole entry, looked up): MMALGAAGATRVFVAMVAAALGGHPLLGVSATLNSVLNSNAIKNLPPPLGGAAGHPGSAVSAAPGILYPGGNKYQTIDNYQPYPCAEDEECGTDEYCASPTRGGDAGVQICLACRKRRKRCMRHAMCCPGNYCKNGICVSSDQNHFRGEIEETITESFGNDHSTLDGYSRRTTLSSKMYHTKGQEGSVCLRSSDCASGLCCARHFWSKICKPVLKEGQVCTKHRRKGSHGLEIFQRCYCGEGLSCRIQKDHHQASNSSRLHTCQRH

[20] = tested on: Inhibin beta A chain (activin A); experiment: small molecules binding activin A – biochemical, small-molecule microarray, 635 nm fluorescence scan, primary screen (AID 1107); settings: INHBA, higher = more signal;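 note: mouse activin A protein probed at 4.33 µg/mL on printed slides; score merges bound-protein fluorescence near 667 nm with spot signal-to-noise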

SMILES | composite z-score [1] | z-score [2] | z-score [3] | z-score [4] | composite z-score [5] | z-score [6] | composite z-score [7] | composite z-score [8] | composite z-score [9] | composite z-score [10] | composite z-score [11] | composite z-score [12] | composite z-score [13] | z-score [14] | composite z-score [15] | composite z-score [16] | composite z-score [17] | composite z-score [18] | composite z-score [19] | composite z-score [20]
C=CCC(OC(C)=O)[C@@H]1[C@@H](N(Cc2cccc3ccccc23)C(=O)Cc2ccc(F)cc2)c2cc(OCCCO)ccc2N1C(=O)c1ccc(-c2ccccc2)cc1 (stereo not given in full) | -0.325 | -0.256 (inactive) | -0.277 (inactive) | 0.18 (inactive) | 0.451 | 0.125 (inactive) | 0.125 | -0.556 | -1.37 | 0.0457 | -0.171 | 0.592 | 0.976 | -0.312 (inactive) | -0.219 | -0.502 | -0.304 | 0.047 | -0.506 | 1.45
CCOC(=O)C=Cc1cc(F)ccc1O | 0.311 | -26.6 (active) | -15.2 (active) | -1.06 (inactive) | 0.905 | -0.624 (inactive) | -0.0446 | -0.173 | -0.18 | -0.233 | 0.188 | -0.137 | -0.31 | -1.37 (inactive) | 0.168 | -0.126 | 0.0683 | 0.0871 | -0.258 | 0.835
CN1C(=O)C2C=CC(C(O)c3ccc(F)cc3)N(NC(=O)OC(C)(C)C)C2C1=O (stereo not given) | 0.219 | 1.19 (inactive) | 2.11 (inactive) | 1.71 (inactive) | 3.28 | -1.31 (inactive) | -0.0154 | -0.205 | 0.816 | -0.0531 | 0.578 | -0.066 | 0.535 | 1.15 (inactive) | 0.45 | 0.336 | -0.196 | 0.15 | -0.767 | 0.471
COCCOC(=O)N1C(=O)[C@@]2(c3ccccc31)[C@H](c1ccccc1OCCO)N1[C@H](c3ccccc3)[C@H](c3ccccc3)OC(=O)[C@H]1[C@@H]2C(=O)N1CCCCCCC1 | 1.54 | 1.3 (inactive) | 1.35 (inactive) | 5.52 (inactive) | 4.47 | -0.489 (inactive) | 1.97 | 1.78 | 1 | 1.48 | 1.91 | 3.18 | 1.76 | -1.46 (inactive) | 1.37 | 1.37 | 1.91 | 1.68 | 2.31 | 2.02
C=C(COC)/C(=C/C[C@@H](OC(=O)c1ccncc1)c1ccccc1OCCO)c1cc(C(=O)OC)ccc1OC | 0.768 | -0.833 (inactive) | -0.778 (inactive) | 0.351 (inactive) | 0.703 | 0.0184 (inactive) | -0.106 | -0.341 | -0.0686 | -0.178 | -0.979 | -0.0241 | 0.445 | 2.66 (inactive) | -0.0528 | -0.628 | -0.796 | -0.354 | -0.276 | 0.845
CC(C)=CCCC(C)=CC(O)C1C=CC2C(=O)N(c3ccccc3)C(=O)C2N1Nc1ccccc1F (stereo not given) | 0.945 | -1.23 (inactive) | -0.347 (inactive) | -0.707 (inactive) | 2.41 | 0.401 (inactive) | -0.166 | -0.0409 | 0.761 | -0.0828 | 1.33 | 0.0643 | 0.0744 | -0.652 (inactive) | 0.85 | 0.403 | 0.329 | 0.587 | -0.0093 | 0.418
COCCOC(=O)N1C(=O)[C@@]2(c3cc(C#CCCO)ccc31)[C@H](C(=O)N1CCCCCCC1)[C@H]1C(=O)O[C@H](c3ccccc3)[C@H](c3ccccc3)N1[C@@H]2c1ccccc1OCCO | 1.54 | 0.658 (inactive) | -2.09 (inactive) | 1.93 (inactive) | 4 | -0.452 (inactive) | 1.47 | 1.76 | 1.07 | 0.89 | 1.24 | 2.67 | 1.6 | -0.0434 (inactive) | 0.663 | 1.35 | 1.31 | 1.58 | 1.43 | 1.86
C=CC[C@H](OC(=O)Nc1ccc(SC)cc1)c1ccc(OCCO)cc1 | -0.693 | -0.739 (inactive) | -2.94 (inactive) | -0.598 (inactive) | 0.639 | 0.951 (inactive) | -0.15 | 0.732 | 0.201 | -0.19 | 0.392 | -0.164 | 0.799 | -1.69 (inactive) | -0.163 | -0.989 | -0.634 | -0.0191 | -0.472 | 0.138
COCCOC(=O)N1C(=O)[C@@]2(c3cc(C#CC4=CCCCC4)ccc31)[C@H](c1ccc(O)cc1)N1[C@H](c3ccccc3)[C@H](c3ccccc3)OC(=O)[C@H]1[C@@H]2C(=O)NC[C@H](O)c1ccccc1 | 1.56 | 1.44 (inactive) | 0.236 (inactive) | 3.15 (inactive) | 2.51 | 0.12 (inactive) | -0.003 | 0.782 | 1.07 | 0.0397 | 0.535 | 0.0353 | 0.129 | -0.586 (inactive) | 1.12 | 0.348 | 0.462 | 1.17 | 0.557 | 0.528
O=C1O[C@H](c2ccccc2)[C@H](c2ccccc2)N2[C@H]1[C@@H](C(=O)O)[C@]1(C(=O)Nc3ccc(C#CC4(O)CCCCCC4)cc31)[C@H]2c1ccc(O)cc1 | 0.871 | -0.386 (inactive) | -1.22 (inactive) | -1.76 (inactive) | 3.14 | 2.04 (inactive) | -0.142 | -0.292 | 0.0139 | 0.192 | 0.502 | -0.2 | 0.14 | -0.574 (inactive) | 0.0884 | -0.103 | 0.161 | -0.544 | -0.297 | 0.138
